Screen size: about 5,500 compounds; about 2,000 (36%) were called active. About 18% were inconclusive and are not listed. Cut-off read from the data, not from the text of the source: active = normalized growth mostly below about 0.91 (no sharp cut-off); inconclusive = no clear call, values can overlap the other calls; inactive = mostly above about 0.92. Some of the results follow.
Experiment: chemical genetic growth profiling, strain panel (AID 1159580);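 note: tested at 20 µM; growth read once vehicle control cultures reached saturation at 30 °C; 1 = growth at the plate median or of vehicle wells; lower values mean less growth of the strain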
Settings: growth OD

Measured: normalized growth

COc1cc([C@@H]2c3cc4c(c(O)c3C[C@H]3COC(=O)[C@@H]32)OCO4)cc(OC)c1OC
inactive: S. cerevisiae deletion strains, locus YJR043C, strain POL32, stronger effect = lower value 0.989 | S. cerevisiae deletion strains, locus YJR075W, strain HOC1, stronger effect = lower value 0.996 | S. cerevisiae deletion strains, locus YKL009W, strain mrt4, stronger effect = lower value 0.983 | S. cerevisiae deletion strains, locus YKL068W, stronger effect = lower value 0.979 | S. cerevisiae deletion strains, locus YKL085W, strain MDH1 (second series), stronger effect = lower value 0.973 | S. cerevisiae deletion strains, locus YKL085W, strain MDH1, stronger effect = lower value 0.973 | S. cerevisiae deletion strains, locus YKL160W, strain elf1, stronger effect = lower value 1 | S. cerevisiae deletion strains, locus YKL190W, strain CNB1, stronger effect = lower value 0.986 | S. cerevisiae deletion strains, locus YKR001C, strain vps1, stronger effect = lower value 1 | S. cerevisiae deletion strains, locus YKR026C, strain gcn3, stronger effect = lower value 0.985 | S. cerevisiae deletion strains, locus YKR091W, strain srl3, stronger effect = lower value 0.995 | S. cerevisiae deletion strains, locus YLL001W, strain dnm1, stronger effect = lower value 0.991 | S. cerevisiae deletion strains, locus YLL026W, stronger effect = lower value 0.993 | S. cerevisiae deletion strains, locus YLL041C, strain sdh2, stronger effect = lower value 0.99 | S. cerevisiae deletion strains, locus YLR027C, strain aat2, stronger effect = lower value 0.974 | S. cerevisiae deletion strains, locus YLR039C, strain RIC1, stronger effect = lower value 0.921 | S. cerevisiae deletion strains, locus YLR058C, strain SHM2, stronger effect = lower value 0.982 | S. cerevisiae deletion strains, locus YLR102C, strain apc9, stronger effect = lower value 0.976 | S. cerevisiae deletion strains, locus YLR221C, strain rsa3, stronger effect = lower value 0.959 | S. cerevisiae deletion strains, locus YLR258W, strain gsy2, stronger effect = lower value 1.01 | S. cerevisiae deletion strains, locus YLR262C, strain YPT6 (second series), stronger effect = lower value 0.989 | S. cerevisiae deletion strains, locus YLR262C, strain YPT6, stronger effect = lower value 0.907 | S. cerevisiae deletion strains, locus YLR268W, strain sec22, stronger effect = lower value 1.01 | S. cerevisiae deletion strains, locus YLR320W, strain mms22, stronger effect = lower value 0.963 | S. cerevisiae deletion strains, locus YLR330W, strain CHS5, stronger effect = lower value 0.981 | S. cerevisiae deletion strains, locus YLR342W, strain FKS1 (second series), stronger effect = lower value 0.971 | S. cerevisiae deletion strains, locus YLR342W, strain FKS1, stronger effect = lower value 0.983 | S. cerevisiae deletion strains, locus YLR357W, strain rsc2, stronger effect = lower value 0.999 | S. cerevisiae deletion strains, locus YLR370C, strain arc18, stronger effect = lower value 1 | S. cerevisiae deletion strains, locus YLR371W, strain rom2, stronger effect = lower value 0.946 | S. cerevisiae deletion strains, locus YLR384C, strain iki3, stronger effect = lower value 0.98 | S. cerevisiae deletion strains, locus YLR418C, strain cdc73, stronger effect = lower value 1.01 | S. cerevisiae deletion strains, locus YML016C, strain PPZ1, stronger effect = lower value 0.992 | S. cerevisiae deletion strains, locus YML032C, strain rad52, stronger effect = lower value 0.991 | S. cerevisiae deletion strains, locus YML120C, strain ndi1, stronger effect = lower value 0.998 | S. cerevisiae deletion strains, locus YML124C, strain tub3, stronger effect = lower value 0.988 | S. cerevisiae deletion strains, locus YMR058W, strain fet3, stronger effect = lower value 0.999 | S. cerevisiae deletion strains, locus YMR078C, strain ctf18, stronger effect = lower value 0.995 | S. cerevisiae deletion strains, locus YMR125W, strain sto1, stronger effect = lower value 0.986 | S. cerevisiae deletion strains, locus YMR129W, stronger effect = lower value 0.984 | S. cerevisiae deletion strains, locus YMR205C, strain PFK2, stronger effect = lower value 0.982 | S. cerevisiae deletion strains, locus YMR223W, strain ubp8, stronger effect = lower value 0.987 | S. cerevisiae deletion strains, locus YMR231W, strain pep5, stronger effect = lower value 0.991 | S. cerevisiae deletion strains, locus YMR263W, strain SAP30, stronger effect = lower value 1 | S. cerevisiae deletion strains, locus YMR307W, strain GAS1, stronger effect = lower value 1.02 | S. cerevisiae deletion strains, locus YNL067W, strain RPL9B, stronger effect = lower value 1.02 | S. cerevisiae deletion strains, locus YNL071W, strain lat1, stronger effect = lower value 1.01 | S. cerevisiae deletion strains, locus YNL128W, strain TEP1, stronger effect = lower value 0.989 | S. cerevisiae deletion strains, locus YNL153C, strain GIM3, stronger effect = lower value 1.03 | S. cerevisiae deletion strains, locus YNL209W, strain ssb2, stronger effect = lower value 1 | S. cerevisiae deletion strains, locus YNL233W, strain BNI4, stronger effect = lower value 1.04 | S. cerevisiae deletion strains, locus YNL248C, strain rpa49, stronger effect = lower value 0.984 | S. cerevisiae deletion strains, locus YNL250W, strain rad50, stronger effect = lower value 0.955 | S. cerevisiae deletion strains, locus YNL271C, strain bni1, stronger effect = lower value 0.973 | S. cerevisiae deletion strains, locus YNL298W, strain CLA4, stronger effect = lower value 0.976 | S. cerevisiae deletion strains, locus YNL307C, strain MCK1, stronger effect = lower value 0.992 | S. cerevisiae deletion strains, locus YNL322C, strain KRE1 (second series), stronger effect = lower value 1 | S. cerevisiae deletion strains, locus YNL322C, strain KRE1, stronger effect = lower value 0.979 | S. cerevisiae deletion strains, locus YNR049C, strain mso1, stronger effect = lower value 0.986 | S. cerevisiae deletion strains, locus YNR052C, strain pop2, stronger effect = lower value 0.975 | S. cerevisiae deletion strains, locus YOL006C, strain TOP1, stronger effect = lower value 1.08 | S. cerevisiae deletion strains, locus YOL012C, strain htz1 0.866 | S. cerevisiae deletion strains, locus YOL147C, strain pex11, stronger effect = lower value 0.985 | S. cerevisiae deletion strains, locus YOR001W, strain rrp6, stronger effect = lower value 0.957 | S. cerevisiae deletion strains, locus YOR061W, strain CKA2, stronger effect = lower value 0.986 | S. cerevisiae deletion strains, locus YOR069W, strain VPS5, stronger effect = lower value 0.992 | S. cerevisiae deletion strains, locus YOR070C, strain gyp1, stronger effect = lower value 0.987 | S. cerevisiae deletion strains, locus YOR080W, strain dia2, stronger effect = lower value 0.98 | S. cerevisiae deletion strains, locus YOR083W, strain WHI5, stronger effect = lower value 1.01 | S. cerevisiae deletion strains, locus YOR106W, strain vam3, stronger effect = lower value 1 | S. cerevisiae deletion strains, locus YOR136W, strain idh2, stronger effect = lower value 0.984 | S. cerevisiae deletion strains, locus YOR144C, strain elg1, stronger effect = lower value 0.984 | S. cerevisiae deletion strains, locus YOR184W, strain ser1, stronger effect = lower value 0.973 | S. cerevisiae deletion strains, locus YOR265W, strain rbl2, stronger effect = lower value 0.992 | S. cerevisiae deletion strains, locus YOR270C, strain vph1, stronger effect = lower value 0.98 | S. cerevisiae deletion strains, locus YOR290C, strain snf2, stronger effect = lower value 0.987 | S. cerevisiae deletion strains, locus YOR316C, strain cot1, stronger effect = lower value 0.983 | S. cerevisiae deletion strains, locus YPL051W, strain arl3, stronger effect = lower value 0.965 | S. cerevisiae deletion strains, locus YPL055C, strain LGE1, stronger effect = lower value 1.03 | S. cerevisiae deletion strains, locus YPL078C, strain atp4, stronger effect = lower value 1.01 | S. cerevisiae deletion strains, locus YPL106C, strain sse1, stronger effect = lower value 0.987 | S. cerevisiae deletion strains, locus YPL240C, strain hsp82, stronger effect = lower value 0.992 | S. cerevisiae deletion strains, locus YPL241C, strain CIN2, stronger effect = lower value 0.987 | S. cerevisiae deletion strains, locus YPR119W, strain clb2, stronger effect = lower value 0.979 | S. cerevisiae deletion strains, locus YPR141C, strain kar3, stronger effect = lower value 0.979 | S. cerevisiae deletion strains, locus YPR163C, strain tif3, stronger effect = lower value 0.97 | S. cerevisiae deletion strains, locus YPR167C, strain met16, stronger effect = lower value 0.971 | S. cerevisiae deletion strains, strain wtn01, stronger effect = lower value 1 | S. cerevisiae strains, strain wild type, stronger effect = lower value 0.99

— PubChem BioAssay AID1159580 (chemical genetic matrix, 2015)
